Assay results reported in PubChem BioAssay (EPA / NIEHS).
Activity calls are given as the source filed them. Rule for the calls: active = hit-call score of the fitted dose curve at least 0.9, where 1 is the maximum; inactive = score below 0.9.

Key:
Details in all cases: mRNA level, 48 h; actives raise or lower the signal
[1] = read-out: Peroxisomal acyl-coenzyme A oxidase 1 (ACOX1) gene, ACOX1 (gene 51); assay: LTEA_HepaRG_ACOX1: Life Technologies and Expression Analysis (LTEA) Assay for Peroxisomal acyl-coenzyme A oxidase 1 (ACOX1) gene using HepaRG (AID 2283467)
Outline: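 Human HepaRG hepatic cultures, 48 h treatment with test chemicals up to 100 uM. ACOX1 expression read by qRT-PCR relative to 0.5% DMSO vehicle.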

[2] = read-out: Alkaline Phosphatase, Placental (ALPP) gene, ALPP (gene 250); assay: LTEA_HepaRG_ALPP: Life Technologies and Expression Analysis (LTEA) Assay for Alkaline Phosphatase, Placental (ALPP) gene using HepaRG (AID 2283468);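 for AC50: differentiated human HepaRG liver cells in serum-free induction medium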
Outline: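 HepaRG, 48 h plating then 48 h dosing, serum-free induction medium, 0.5% DMSO. 8 conc, half-log, max 100 uM, duplicates. Endpoint: ALPP transcript by qRT-PCR, housekeeping-normalized; gain or loss fitted vs DMSO.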

[3] = read-out: Bcl-2 (BAD) gene, BAD (gene 572); assay: LTEA_HepaRG_BAD: Life Technologies and Expression Analysis (LTEA) Assay for Bcl-2 (BAD) gene using HepaRG (AID 2283469)
Outline: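 Activity values reflect up- or down-regulation of BAD mRNA in human HepaRG hepatic cells treated 48 h in serum-free medium, with eight-point half-log dosing capped at 100 uM and 0.5% DMSO vehicle.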

[4] = read-out: Bcl-2 (BAX) gene, BAX (gene 581); assay: LTEA_HepaRG_BAX: Life Technologies and Expression Analysis (LTEA) Assay for Bcl-2 (BAX) gene using HepaRG (AID 2283470)
Outline: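 Human HepaRG cells treated in duplicate for 48 h across eight concentrations (max 100 uM, 0.5% DMSO); BAX expression measured by qRT-PCR.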

[5] = read-out: adenosine kinase (ADK) gene, ADK (gene 132); assay: LTEA_HepaRG_ADK: Life Technologies and Expression Analysis (LTEA) Assay for adenosine kinase (ADK) gene using HepaRG (AID 2283471)
Outline: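 Read-out is ADK transcript level measured by qRT-PCR and normalised to three housekeeping genes. Cells are human HepaRG, dosed for 48 h at up to 100 uM in 0.5% DMSO. Gain or loss of signal is fitted against DMSO controls.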

[6] = read-out: Alpha-fetoprotein (AFP) gene, AFP (gene 174); assay: LTEA_HepaRG_AFP: Life Technologies and Expression Analysis (LTEA) Assay for Alpha-fetoprotein (AFP) gene using HepaRG (AID 2283472)
Outline: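 Measures AFP mRNA change in HepaRG after 48 h chemical exposure (8 half-log concentrations, highest 100 uM, 0.5% DMSO). Fold change relative to DMSO, fitted in both directions.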

BCL2L11 (gene 10018) = assay: LTEA_HepaRG_BCL2L11: Life Technologies and Expression Analysis (LTEA) Assay for Bcl-2 (BCL2L11) gene using HepaRG (AID 2283473)
Outline: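 Read-out is BCL2L11 transcript level by qRT-PCR, normalized to three housekeeping genes and fitted bidirectionally against 0.5% DMSO vehicle. HepaRG cells received chemicals for 48 h in serum-free induction medium, 100 uM down in half-log dilutions.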

[7] = read-out: Apolipoprotein A-V (APOA5) gene, APOA5 (gene 116519); assay: LTEA_HepaRG_APOA5: Life Technologies and Expression Analysis (LTEA) Assay for Apolipoprotein A-V (APOA5) gene using HepaRG (AID 2283474)
Outline: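 Readout is APOA5 transcript level by qRT-PCR on Fluidigm dynamic arrays, normalized to three housekeeping genes. HepaRG cultures received chemicals for 48 h at up to 100 uM (half-log steps, 0.5% DMSO), with gain or loss scored relative to DMSO.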

[8] = read-out: Apoptosis regulator Bcl-2 (Homo sapiens) (UniProt P10415); assay: LTEA_HepaRG_BCL2: Life Technologies and Expression Analysis (LTEA) Assay for Bcl-2 gene using HepaRG (AID 2283475);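 note: BCL2 transcript by TaqMan qRT-PCR normalised to ACTB GAPDH and POLR2A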
Outline: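 Each chemical was tested in duplicate on HepaRG cultures held in serum-free induction medium for 48 h, highest concentration 100 uM with half-log dilutions. Transcript levels came from multiplexed qRT-PCR, normalised to housekeeping genes; activity was scored in either direction relative to DMSO.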

[9] = read-out: Bcl-2 (BID) gene, BID (gene 637); assay: LTEA_HepaRG_BID: Life Technologies and Expression Analysis (LTEA) Assay for Bcl-2 (BID) gene using HepaRG (AID 2283476)
Outline: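 Assay used HepaRG hepatic cells treated 48 h in serum-free medium with half-log dilutions from 100 uM. Endpoint: BID mRNA, qRT-PCR, normalized to ACTB/GAPDH/POLR2A.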

Caspase-3 (Homo sapiens) = Caspase-3 (Homo sapiens) (UniProt P42574); assay: LTEA_HepaRG_CASP3: Life Technologies and Expression Analysis (LTEA) Assay for cysteine-aspartic acid protease (CASP3) using HepaRG (AID 2283477)
Outline: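 Read-out is CASP3 mRNA level by TaqMan qRT-PCR in human HepaRG cells after 48 h chemical exposure. Eight half-log concentrations topping at 100 uM were tested in 0.5% DMSO; gain or loss was fitted relative to DMSO.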

[10] = read-out: Cytochrome P450 (CYP24A1), CYP24A1 (gene 1591); assay: LTEA_HepaRG_CYP24A1: Life Technologies and Expression Analysis (LTEA) Assay for Cytochrome P450 (CYP24A1) using HepaRG (AID 2283478)
Outline: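 HepaRG, 48 h chemical exposure, 8-pt half-log CRC from 100 uM, 0.5% DMSO vehicle, duplicates. Endpoint: CYP24A1 mRNA by Fluidigm TaqMan qRT-PCR, normalized ACTB/GAPDH/POLR2A; gain/loss fit vs DMSO.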

[11] = read-out: Cytochrome P450 (CYP1A2), CYP1A2 (gene 1544); assay: LTEA_HepaRG_CYP1A2: Life Technologies and Expression Analysis (LTEA) Assay for Cytochrome P450 (CYP1A2) using HepaRG (AID 2283479)
Outline: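 CYP1A2 transcript induction or loss, quantified by Fluidigm qRT-PCR against three housekeeping genes, was fitted bidirectionally against 0.5% DMSO controls. Human HepaRG cells received eight half-log concentrations from 100 uM over 48 h.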

[12] = read-out: Cytochrome P450 (CYP2B6), CYP2B6 (gene 1555); assay: LTEA_HepaRG_CYP2B6: Life Technologies and Expression Analysis (LTEA) Assay for Cytochrome P450 (CYP2B6) using HepaRG (AID 2283481)
Outline: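 HepaRG cells plated 48 h, switched to serum-free induction medium, then dosed 48 h (8 points, half-log from 100 uM, 0.5% DMSO). RNA isolated; CYP2B6 expression measured by qRT-PCR; gain or loss fitted relative to DMSO.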

[13] = read-out: Cytochrome P450 2C19 (Homo sapiens) (UniProt P33261); assay: LTEA_HepaRG_CYP2C19: Life Technologies and Expression Analysis (LTEA) Assay for CYP2C19 using HepaRG (AID 2283482)
Outline: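 Transcript levels of CYP2C19 were quantified by qRT-PCR after HepaRG cells were treated for 48 hours with test chemicals up to 100 uM (eight half-log concentrations, 0.5% DMSO vehicle). Gain or loss of signal was fitted relative to DMSO.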

CYP2C8 (gene 1558) = assay: LTEA_HepaRG_CYP2C8: Life Technologies and Expression Analysis (LTEA) Assay for CYP2C8 using HepaRG (AID 2283483)
Outline: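 This is a transcriptional endpoint in HepaRG cultures: 48 h exposure, highest concentration 100 uM. CYP2C8 mRNA is quantified by TaqMan qRT-PCR.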

CYP2C9 (gene 1559) = assay: LTEA_HepaRG_CYP2C9: Life Technologies and Expression Analysis (LTEA) Assay for CYP2C9 using HepaRG (AID 2283484)
Outline: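 Eight-point concentration-response (highest 100 uM, half-log dilutions) in HepaRG cells for 48 h; CYP2C9 expression by qRT-PCR normalized to ACTB, GAPDH, POLR2A. Bidirectional fit, DMSO baseline.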

CYP2E1 (gene 1571) = assay: LTEA_HepaRG_CYP2E1: Life Technologies and Expression Analysis (LTEA) Assay for CYP2E1 using HepaRG (AID 2283485)
Outline: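 Assay uses 48 h exposure of HepaRG hepatic cells, eight concentrations to 100 uM. Expression of CYP2E1 is quantified by TaqMan qRT-PCR with ACTB, GAPDH and POLR2A normalization; curves fitted in both directions relative to vehicle.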

CYP4A11 (gene 1579) = assay: LTEA_HepaRG_CYP4A11: Life Technologies and Expression Analysis (LTEA) Assay for CYP4A11 using HepaRG (AID 2283486)
Outline: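 HepaRG, 48 h chem exposure, 8 conc (100 uM top, half-log), 0.5% DMSO vehicle; qRT-PCR readout, housekeeping-gene normalized; bidirectional curve fit vs DMSO baseline.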

[14] = read-out: cysteine-aspartic acid protease (CASP8), CASP8 (gene 841); assay: LTEA_HepaRG_CASP8: Life Technologies and Expression Analysis (LTEA) Assay for cysteine-aspartic acid protease (CASP8) using HepaRG (AID 2283480)
Outline: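 Concentration-response in duplicate up to 100 uM (half-log steps, 0.5% DMSO) on differentiated HepaRG cultures for 48 h. Expression change of CASP8 mRNA is determined by TaqMan qRT-PCR with housekeeping-gene normalization.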

Measured: AC50

Apoptosis regulator Bcl-2 (Homo sapiens), sequence (P10415 whole entry, looked up): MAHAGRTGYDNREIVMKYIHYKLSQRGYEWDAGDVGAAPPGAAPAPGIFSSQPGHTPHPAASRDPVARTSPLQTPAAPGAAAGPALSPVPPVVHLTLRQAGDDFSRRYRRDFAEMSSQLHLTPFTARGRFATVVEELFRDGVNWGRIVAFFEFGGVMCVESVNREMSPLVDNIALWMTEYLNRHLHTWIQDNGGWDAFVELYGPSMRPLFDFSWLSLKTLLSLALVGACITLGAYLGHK
Caspase-3 (Homo sapiens), sequence (P42574 whole entry, looked up): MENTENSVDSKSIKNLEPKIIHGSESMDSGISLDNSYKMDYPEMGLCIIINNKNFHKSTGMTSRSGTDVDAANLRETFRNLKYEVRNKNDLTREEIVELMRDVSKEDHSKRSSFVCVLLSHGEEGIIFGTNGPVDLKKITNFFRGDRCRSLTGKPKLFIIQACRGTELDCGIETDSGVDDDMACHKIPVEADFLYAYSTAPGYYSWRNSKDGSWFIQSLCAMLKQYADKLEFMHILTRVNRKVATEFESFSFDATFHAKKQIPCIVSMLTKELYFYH
Cytochrome P450 2C19 (Homo sapiens), sequence (P33261 whole entry, looked up): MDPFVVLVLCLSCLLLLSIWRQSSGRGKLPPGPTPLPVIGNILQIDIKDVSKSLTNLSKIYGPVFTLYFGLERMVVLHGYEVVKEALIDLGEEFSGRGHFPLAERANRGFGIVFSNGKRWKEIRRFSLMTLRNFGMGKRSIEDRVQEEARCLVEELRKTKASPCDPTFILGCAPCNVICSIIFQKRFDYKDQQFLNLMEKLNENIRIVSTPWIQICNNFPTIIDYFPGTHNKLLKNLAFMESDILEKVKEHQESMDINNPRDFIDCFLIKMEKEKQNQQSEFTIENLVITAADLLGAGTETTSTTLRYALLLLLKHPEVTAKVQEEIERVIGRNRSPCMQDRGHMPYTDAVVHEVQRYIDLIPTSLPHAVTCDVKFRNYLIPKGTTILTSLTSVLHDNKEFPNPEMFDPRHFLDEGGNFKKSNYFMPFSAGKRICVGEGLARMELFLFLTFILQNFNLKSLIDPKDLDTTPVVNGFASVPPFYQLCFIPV

CC(C)C(=O)OCC(C)(C)C(OC(=O)C(C)C)C(C)C (stereo unspecified)
not listed: [14]
inactive: all other assays above

Cc1ccc(O)c(C)c1
not listed: BCL2L11 (gene 10018) | [9] | [14]
inactive: all other assays above

Cc1cccc(C)c1N
active: [12] 19.3 µM
not listed: BCL2L11 (gene 10018) | [9]
inactive: all other assays above

O=C(NC(=O)c1c(F)cccc1F)Nc1cc(Cl)c(OC(F)(F)C(F)F)c(Cl)c1
active: [11] 3.63 µM | CYP2E1 (gene 1571) 11.6 µM
not listed: [14]
inactive: all other assays above

O=NN(c1ccccc1)c1ccccc1
active: [2] 82.7 µM | [5] 11.8 µM | [7] 76.1 µM | [11] 50 µM | [12] 10.6 µM | [13] 7.3 µM | CYP2C9 (gene 1559) 0.273 µM | CYP4A11 (gene 1579) 50 µM
not listed: BCL2L11 (gene 10018) | [9]
inactive: all other assays above

CC(C)(c1ccccc1)c1ccc(O)cc1
active: [6] 77.8 µM | [7] 78.3 µM | [11] 75.5 µM | [12] 11.8 µM
not listed: [9] | CYP4A11 (gene 1579) | [14]
inactive: all other assays above

CN(C)CCO
not listed: [6] | [14]
inactive: all other assays above
